Test results as given in PubChem BioAssay.
Inconclusive results are not listed. The source made the active and inactive calls.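 How the source made its calls, unless noted: active means inhibition above the screen-wide mean plus 3 SD, about 51%; inactive means the rest.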

Columns and labels:
[1] = yeast TOR pathway RPL19A-GFP modulators, primary screen, cell-based, S. cerevisiae, multiplex flow cytometry (AID 1862; in the data active means percent of DMSO control GFP below about 86%;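 further: lower values mimic rapamycin by blocking the RPL19A rise seen in DMSO cells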); settings: S. cerevisiae RPL19A-GFP strain, flow cytometry fluorescence, 3 h; at 10 µM; stronger effect = lower value
[2] = modulators of MEP2-GFP levels in yeast, primary screen, S. cerevisiae, multiplex flow cytometry (AID 1867;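 active means GFP response, as percent of the DMSO control, above the screen-wide mean plus 3 SD, about 139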;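 further: median GFP channel fluorescence of barcode-gated MEP2-GFP cells measured by flow cytometry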); settings: S. cerevisiae MEP2-GFP strain, 3 h, at 10 µM, stronger effect = higher value, 100% means same as DMSO wells
[3] = modulators of CIT2-GFP expression in yeast, primary screen, S. cerevisiae, GFP fusion, multiplex flow cytometry (AID 1870;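 active means percent response above a set limit, the screen-wide mean plus 3 SD, cut at about 130% in these data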;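 further: barcoded CIT2-GFP strain pooled with four other GFP strains with rapamycin as positive control; median GFP fluorescence per well over plate mean of DMSO wells so 100% = DMSO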); settings: 3 h, at 10 µM, stronger effect = higher value
[4] = modulators of LAP4-GFP expression in yeast, primary screen, S. cerevisiae, multiplex flow cytometry (AID 1873;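 active means GFP signal, as percent of the solvent control, above the screen mean plus 3 SD, about 149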); settings: 3 h, at 10 µM, stronger effect = higher value
[5] = modulators of AGP1-GFP expression in yeast TOR pathway, primary screen, cell-based, multiplex flow cytometry, S. cerevisiae (AID 1887;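 active means GFP signal above the screen-wide mean plus 3 SD, that is over about 124.5% of the solvent control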;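 further: AGP1-GFP fusion strain of S. cerevisiae within a five-strain barcoded multiplex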); settings: 3 h, at 10 µM, stronger effect = higher value
[6] = RPL19A-GFP modulators, yeast TOR pathway, confirmation, cell-based, S. cerevisiae, flow cytometry, cherry picks, mother/daughter gates (AID 2270;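 active means GFP response below 50% of the DMSO control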); settings: S. cerevisiae RPL19A-GFP strain, 3 h, at 10 µM, stronger effect = lower value, 100 = same GFP as DMSO wells
[7] = LAP4-GFP expression modulators in yeast, confirmation, cell-based, cherry picks, flow cytometry, mother/daughter gates (AID 2271;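 active means GFP response above 150% of the DMSO control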;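 further: ratio of sample to DMSO plate mean so 100% equals DMSO level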); settings: S. cerevisiae LAP4-GFP strain, 3 h, at 10 µM, stronger effect = higher value, 100 means same as DMSO control
[8] = modulators of MEP2-GFP levels in yeast, confirmation, S. cerevisiae, flow cytometry GFP, cherry picks (AID 2272;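 active means GFP response above 150% of the DMSO control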;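 further: ratio of well signal to plate DMSO mean so 100% equals DMSO level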); settings: S. cerevisiae MEP2-GFP strain, 3 h, at 10 µM, stronger effect = higher value
[9] = modulators of CIT2-GFP expression in yeast, confirmation, S. cerevisiae, GFP fusion, cherry picks, mother/daughter gates (AID 2274;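 active means GFP response above 150% of the DMSO level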); settings: S. cerevisiae CIT2-GFP strain, flow cytometry, 3 h, at 10 µM, stronger effect = higher value
[10] = inhibitors of CD8+ T cell-vesicle binding, pilot screen, LFA-1/ICAM-1 modulator project, MLPCN validation set, flow cytometry (AID 2523;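 active means response below a set limit, under 55% cells CD8-positive and vesicle-bound, and CD8 cells' 90th-percentile brightness under 279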;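 on vesicle binding response: mean PE anti-B7-1 fluorescence of CD8+ cells relative to row control; 100% = QL9-loaded vesicles with DMSO vehicle in the same plate row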); settings: 2C mouse CD8+ T cells, at 7 µM, stronger effect = lower value; double positive events: measured here: CD8+/vesicle+ event percentage
[11] = target: Integrin beta-1 (Homo sapiens) + Integrin alpha-4 (Homo sapiens) (UniProt P13612+P05556); experiment: inhibition of HUTS-21 binding to VLA-4, pilot screen, VLA-4 allosteric modulator project, U937 cells, HUTS-21 mAb, flow cytometry, validation set (AID 2674;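 active means inhibition above 50%, about 3 SD of the validation set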;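 further: antibody binding induced by the VLA-4 ligand LDV present at three times its Kd; 0% = LDV ligand with antibody and no compound and 100% = antibody without LDV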); settings: HUTS-21 LIBS mAb binding, at 6.7 µM, stronger effect = higher value, binding induced by LDV ligand
Sequence of Integrin beta-1 (Homo sapiens) + Integrin alpha-4 (Homo sapiens) (P05556 whole entry, looked up): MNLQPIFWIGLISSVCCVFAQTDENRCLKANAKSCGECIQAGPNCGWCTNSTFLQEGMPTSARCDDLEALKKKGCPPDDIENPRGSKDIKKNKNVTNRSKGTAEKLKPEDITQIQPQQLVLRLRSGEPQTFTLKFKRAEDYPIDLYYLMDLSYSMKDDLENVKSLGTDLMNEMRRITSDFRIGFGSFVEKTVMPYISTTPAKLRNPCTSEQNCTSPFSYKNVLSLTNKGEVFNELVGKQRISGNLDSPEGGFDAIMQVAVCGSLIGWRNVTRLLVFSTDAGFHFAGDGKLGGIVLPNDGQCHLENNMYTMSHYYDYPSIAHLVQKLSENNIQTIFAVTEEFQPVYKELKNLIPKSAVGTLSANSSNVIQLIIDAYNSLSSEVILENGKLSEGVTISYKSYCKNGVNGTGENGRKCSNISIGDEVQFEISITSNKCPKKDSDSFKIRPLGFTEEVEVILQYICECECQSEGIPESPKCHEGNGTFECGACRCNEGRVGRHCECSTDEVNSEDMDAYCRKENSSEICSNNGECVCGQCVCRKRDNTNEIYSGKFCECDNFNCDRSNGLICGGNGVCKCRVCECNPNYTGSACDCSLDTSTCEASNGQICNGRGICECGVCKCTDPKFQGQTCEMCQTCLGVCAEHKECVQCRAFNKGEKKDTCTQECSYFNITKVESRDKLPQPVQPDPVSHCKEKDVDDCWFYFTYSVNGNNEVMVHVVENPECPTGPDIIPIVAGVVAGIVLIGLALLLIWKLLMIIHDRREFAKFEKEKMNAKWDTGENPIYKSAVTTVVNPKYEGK
Sequence of Integrin beta-1 (Homo sapiens) + Integrin alpha-4 (Homo sapiens) (P13612 whole entry, looked up): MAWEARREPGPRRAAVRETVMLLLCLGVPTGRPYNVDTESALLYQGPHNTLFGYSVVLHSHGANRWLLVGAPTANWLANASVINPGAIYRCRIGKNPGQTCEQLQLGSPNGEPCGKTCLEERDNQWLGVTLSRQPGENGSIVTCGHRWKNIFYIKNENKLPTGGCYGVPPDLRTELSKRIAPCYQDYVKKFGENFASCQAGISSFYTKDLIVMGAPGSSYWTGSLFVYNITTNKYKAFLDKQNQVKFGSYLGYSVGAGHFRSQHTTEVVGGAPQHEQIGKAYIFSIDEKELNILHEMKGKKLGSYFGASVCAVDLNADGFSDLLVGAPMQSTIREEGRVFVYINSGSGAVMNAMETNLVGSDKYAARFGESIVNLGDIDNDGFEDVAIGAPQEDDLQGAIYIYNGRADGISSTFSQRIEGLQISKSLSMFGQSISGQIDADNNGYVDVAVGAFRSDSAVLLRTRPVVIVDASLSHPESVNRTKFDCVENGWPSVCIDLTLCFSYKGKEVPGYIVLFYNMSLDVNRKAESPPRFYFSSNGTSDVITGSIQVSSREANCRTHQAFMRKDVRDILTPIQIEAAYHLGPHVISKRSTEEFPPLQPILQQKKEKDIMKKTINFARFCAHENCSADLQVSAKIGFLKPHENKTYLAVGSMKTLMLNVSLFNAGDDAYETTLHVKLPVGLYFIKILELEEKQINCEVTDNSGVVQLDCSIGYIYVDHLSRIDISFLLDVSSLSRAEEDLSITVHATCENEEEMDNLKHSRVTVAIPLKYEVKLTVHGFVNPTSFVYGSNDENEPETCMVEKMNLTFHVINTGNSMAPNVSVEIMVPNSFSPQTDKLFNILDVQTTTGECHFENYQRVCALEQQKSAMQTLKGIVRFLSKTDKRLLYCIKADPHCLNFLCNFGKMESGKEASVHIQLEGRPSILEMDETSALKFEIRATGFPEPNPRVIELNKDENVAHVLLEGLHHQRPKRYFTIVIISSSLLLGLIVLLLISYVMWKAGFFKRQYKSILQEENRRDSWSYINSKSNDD

[12] = superoxide lowering in aged yeast cells, pilot screen, validation compound set (AID 2706;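 active means superoxide response below 65% of plate, a cut near 3 SD across the whole screen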;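 further: yeast exposed to compound for one week at 30 degrees C before staining; 100% = mean of all compound wells on the same plate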); settings: S. cerevisiae aging, superoxide DHE fluorescence; at 10 µM; stronger effect = lower value
[13] = target: Beta-adrenergic receptor kinase 1 (Homo sapiens) (UniProt P25098); experiment: GRK2 binders displacing RNA aptamer, biochemical, validation, human GRK2, bead flow cytometry (AID 488806;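 active means aptamer binding inhibition above 30%, about 3 SD of noise from non-fluorescent compounds; inactive means inhibition at or below 30%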); settings: bead-bound GRK2, FAM-aptamer displacement, at 10 µM, stronger effect = higher value
Sequence of Beta-adrenergic receptor kinase 1 (Homo sapiens) (P25098 whole entry, looked up): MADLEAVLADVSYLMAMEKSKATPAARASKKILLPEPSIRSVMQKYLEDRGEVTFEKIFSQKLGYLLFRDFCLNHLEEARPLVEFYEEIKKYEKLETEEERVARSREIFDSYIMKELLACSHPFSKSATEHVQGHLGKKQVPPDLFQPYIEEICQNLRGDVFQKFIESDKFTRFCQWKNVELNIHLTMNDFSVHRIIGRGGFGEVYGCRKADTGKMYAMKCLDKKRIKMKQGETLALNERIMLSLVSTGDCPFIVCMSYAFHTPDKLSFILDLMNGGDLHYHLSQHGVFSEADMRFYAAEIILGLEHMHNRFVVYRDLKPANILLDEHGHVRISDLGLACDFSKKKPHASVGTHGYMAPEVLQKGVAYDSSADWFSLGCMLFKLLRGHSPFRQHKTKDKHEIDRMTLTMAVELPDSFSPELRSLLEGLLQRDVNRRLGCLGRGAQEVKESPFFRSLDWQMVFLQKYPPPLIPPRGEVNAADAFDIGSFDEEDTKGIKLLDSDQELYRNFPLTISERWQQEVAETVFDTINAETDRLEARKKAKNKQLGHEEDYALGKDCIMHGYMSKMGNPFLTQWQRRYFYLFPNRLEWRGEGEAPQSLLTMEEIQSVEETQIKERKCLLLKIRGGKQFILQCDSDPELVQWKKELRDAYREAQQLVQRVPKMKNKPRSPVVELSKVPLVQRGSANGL

[14] = target: Beta-2 adrenergic receptor (Homo sapiens) (UniProt P07550); experiment: beta2AR agonists driving receptor internalization, pilot screen, cell-based, FAP fluorogen, flow cytometry, validation set (AID 504459;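 active means percent response above 42, roughly 3 SD of non-fluorescent test compounds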;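 further: agonist-driven loss of surface beta2AR via internalization measured by FAP dye flow cytometry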); settings: Am2.2-beta2AR cells, FAP surface receptor flow cytometry; at 10 µM; stronger effect = higher value
Sequence of Beta-2 adrenergic receptor (Homo sapiens) (P07550 whole entry, looked up): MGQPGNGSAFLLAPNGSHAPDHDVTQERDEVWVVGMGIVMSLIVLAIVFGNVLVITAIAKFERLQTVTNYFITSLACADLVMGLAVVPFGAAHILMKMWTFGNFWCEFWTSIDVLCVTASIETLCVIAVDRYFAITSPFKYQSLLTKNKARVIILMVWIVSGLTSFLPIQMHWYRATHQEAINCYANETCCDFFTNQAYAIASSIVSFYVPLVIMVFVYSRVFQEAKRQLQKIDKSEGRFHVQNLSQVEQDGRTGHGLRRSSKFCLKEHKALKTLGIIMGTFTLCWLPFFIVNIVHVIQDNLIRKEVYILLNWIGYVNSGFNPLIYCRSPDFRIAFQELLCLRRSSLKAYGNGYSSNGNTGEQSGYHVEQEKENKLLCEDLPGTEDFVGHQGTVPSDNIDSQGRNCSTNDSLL

[15] = target: AP-2 complex subunit beta (Homo sapiens) (UniProt P63010); experiment: inhibitors of arrestin peptide binding to AP2, pilot screen, biochemical, validation set, GST-AP2 beads, flow cytometry (AID 504541;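 active means inhibition above 54%, about 3 SD of non-fluorescent compounds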;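 further: AP2 carries R879A mutation and is captured from E. coli lysate; bead-bound FITC arrestin peptide fluorescence measuring arrestin peptide binding to AP2; 0% = DMSO wells and 100% = excess unlabeled arrestin peptide control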); settings: FITC arrestin peptide, at 10 µM, stronger effect = higher value, AP2 beta2 appendage fragment, R879A mutant
Sequence of AP-2 complex subunit beta (Homo sapiens) (P63010 whole entry, looked up, the tested form may be a part, one chain of several): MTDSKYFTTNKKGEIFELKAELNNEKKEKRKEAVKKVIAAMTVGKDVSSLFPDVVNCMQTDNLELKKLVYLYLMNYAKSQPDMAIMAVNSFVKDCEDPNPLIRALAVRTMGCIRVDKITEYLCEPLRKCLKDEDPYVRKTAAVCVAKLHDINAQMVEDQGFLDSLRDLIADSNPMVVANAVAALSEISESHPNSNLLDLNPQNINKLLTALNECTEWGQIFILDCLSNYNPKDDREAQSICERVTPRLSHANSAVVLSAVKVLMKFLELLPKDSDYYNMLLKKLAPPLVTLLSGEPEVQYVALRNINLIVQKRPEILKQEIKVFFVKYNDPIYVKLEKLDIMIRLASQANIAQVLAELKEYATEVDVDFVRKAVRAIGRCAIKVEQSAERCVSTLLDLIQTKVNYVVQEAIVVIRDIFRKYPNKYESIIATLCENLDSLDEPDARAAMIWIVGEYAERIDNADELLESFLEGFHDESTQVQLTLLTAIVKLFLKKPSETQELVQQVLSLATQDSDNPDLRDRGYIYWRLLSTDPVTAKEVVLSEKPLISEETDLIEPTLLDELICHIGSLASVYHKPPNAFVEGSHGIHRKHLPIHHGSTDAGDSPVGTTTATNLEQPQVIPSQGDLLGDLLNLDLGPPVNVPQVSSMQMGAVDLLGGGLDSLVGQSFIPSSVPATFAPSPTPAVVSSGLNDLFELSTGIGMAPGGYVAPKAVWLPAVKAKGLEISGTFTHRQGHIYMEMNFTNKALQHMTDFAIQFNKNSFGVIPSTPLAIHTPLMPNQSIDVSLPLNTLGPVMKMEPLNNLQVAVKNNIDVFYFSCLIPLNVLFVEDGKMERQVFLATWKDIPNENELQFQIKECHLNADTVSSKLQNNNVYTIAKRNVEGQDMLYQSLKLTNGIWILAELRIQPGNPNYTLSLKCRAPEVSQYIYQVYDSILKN

[16] = yeast V-ATPase proton transport modulators, S. cerevisiae, pHLuorin, HTS validation (AID 504600; in the data active means response above about 15%;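 further: plate controls were DMSO for no effect and reference compound for full effect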); settings: S. cerevisiae pHLuorin cytosolic pH, at 10 µM, stronger effect = higher value
[17] = tested on: anti-desmoglein-3 scFv antibody binding to human DSG3; experiment: inhibitors of anti-DSG3 scFv binding to DSG3, pilot screen, biochemical, validation compound set, bead-based, flow cytometry (AID 588368;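 active means binding below the plate cutoff, the plate median minus 3 SD, with a reading above zero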;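 further: signal is the median channel fluorescence of bead-bound GFP antibody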); settings: Protein G beads, DSG3-Fc, scFv-GFP binding, at 10 µM, stronger effect = lower value
[18] = inhibitors of fungal efflux pumps CDR1, CDR2, MDR1, pilot screen, validation compound set, multiplex, phenotypic (AID 588506;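 active means efflux inhibition above 0.42, the validation set average plus 4 SD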;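 further: Nile Red retained in cells so higher fluorescence means more efflux inhibition; 0 = negative control wells and 1 = enniatin B 25 µM full block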); settings: S. cerevisiae pump-expressing triplex, Nile Red efflux flow cytometry; at 10 µM; stronger effect = higher value; the pumps come from Candida albicans
[19] = target: ATP-binding cassette sub-family B member 6 (Homo sapiens) (UniProt Q9NP58); experiment: ABCB6 transporter inhibitors, pilot screen, K562-ABCB6 cells, flow cytometry, validation set (AID 588550); settings: K562-ABCB6 porphyrin accumulation, 1 h, at 10 µM, stronger effect = higher value;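 further: 0% = DMSO wells and 100% = benzethonium chloride 70 µM positive control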
Sequence of ATP-binding cassette sub-family B member 6 (Homo sapiens) (Q9NP58 whole entry, looked up): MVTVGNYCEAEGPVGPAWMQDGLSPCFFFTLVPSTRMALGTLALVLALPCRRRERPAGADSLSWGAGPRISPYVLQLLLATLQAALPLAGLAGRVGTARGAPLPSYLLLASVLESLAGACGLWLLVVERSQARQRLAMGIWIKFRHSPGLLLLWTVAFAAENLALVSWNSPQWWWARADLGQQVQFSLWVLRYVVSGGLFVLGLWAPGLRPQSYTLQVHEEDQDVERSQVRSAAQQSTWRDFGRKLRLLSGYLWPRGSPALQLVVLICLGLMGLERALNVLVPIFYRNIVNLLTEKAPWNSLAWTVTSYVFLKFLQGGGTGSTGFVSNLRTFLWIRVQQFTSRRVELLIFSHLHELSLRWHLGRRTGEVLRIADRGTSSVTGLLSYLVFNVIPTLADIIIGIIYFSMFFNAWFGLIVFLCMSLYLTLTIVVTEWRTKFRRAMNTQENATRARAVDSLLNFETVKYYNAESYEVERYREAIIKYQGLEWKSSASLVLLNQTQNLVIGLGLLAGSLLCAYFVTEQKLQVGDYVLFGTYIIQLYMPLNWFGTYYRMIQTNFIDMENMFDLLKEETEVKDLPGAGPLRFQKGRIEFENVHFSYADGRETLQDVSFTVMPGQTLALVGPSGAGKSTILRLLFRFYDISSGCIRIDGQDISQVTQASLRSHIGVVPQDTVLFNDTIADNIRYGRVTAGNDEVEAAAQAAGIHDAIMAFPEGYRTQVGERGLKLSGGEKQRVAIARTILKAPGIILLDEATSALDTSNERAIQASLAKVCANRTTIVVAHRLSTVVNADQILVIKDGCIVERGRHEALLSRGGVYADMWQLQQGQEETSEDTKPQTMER

[20] = promoters of myeloid differentiation in arrested cells, primary screen, cell-based, GFP/MAC1 double positive, flow cytometry, validation set (AID 588685;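 active means differentiation response of at least 50%, scaled between solvent and reference control, from cells with both markers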;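 further: compound exposure lasts four days before antibody staining and flow analysis; 0% = DMSO wells and 100% = 5 µM fulvestrant positive control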); settings: ER-HoxA9 marrow cells, stronger effect = higher value, normalized: vehicle 0, fulvestrant 100
[21] = measured here: daughter cell gate
[22] = measured here: mother cell gate

CC(=O)OCC(=O)[C@H]1CC[C@H]2[C@@H]3CCC4=CC(=O)CC[C@]4(C)[C@H]3CC[C@]12C
percent of DMSO control GFP [1]: 89.1% (inactive) | GFP response vs DMSO [2]: 103% (inactive) | percent response of DMSO control [3]: 108% (inactive) | GFP response vs DMSO [4]: 73.2% (inactive) | GFP response, % of DMSO [5]: 86.3% (inactive) | GFP response vs DMSO [6]: 95.8% (inactive) | GFP response vs DMSO [6, 21]: 96.7% | GFP response vs DMSO [6, 22]: 96.5% | GFP response relative to DMSO [7]: 103% (inactive) | GFP response relative to DMSO ([7]; measured here: daughter cell gate response): 99.3% | GFP response relative to DMSO ([7]; measured here: mother cell gate response): 106% | GFP response vs DMSO [8]: 97.5% (inactive) | GFP response, % of DMSO [9]: 97.8% (inactive) | GFP response, % of DMSO [9, 21]: 98.3% | GFP response, % of DMSO [9, 22]: 99.1% | double positive events [10]: 52.1% | vesicle binding response [10]: 113% (inactive) | inhibition [11]: -1.3% (inactive) | superoxide response (% of plate) [12]: 119% (inactive) | aptamer binding inhibition [13]: -1% (inactive) | response [14]: -16.7% (inactive) | inhibition [15]: -3.8% (inactive) | response [16]: -1.21% (inactive) | binding (% of control) [17]: 105% (inactive) | efflux inhibition (fraction of control) [18]: -0.28 (inactive) | inhibition [19]: 8% (inactive) | differentiation response [20]: -1.64% (inactive)

O=c1nc2n(c3c1oc1ccccc13)Cc1ccccc1-2
percent of DMSO control GFP [1]: 100% (inactive) | GFP response vs DMSO [2]: 105% (inactive) | percent response of DMSO control [3]: 104% (inactive) | GFP response vs DMSO [4]: 105% (inactive) | GFP response, % of DMSO [5]: 108% (inactive) | double positive events [10]: 56.6% | vesicle binding response [10]: 142% (inactive) | inhibition [11]: -3.77% (inactive) | superoxide response (% of plate) [12]: 93.6% (inactive) | aptamer binding inhibition [13]: -1% (inactive) | response [14]: -25.7% (inactive) | inhibition [15]: -6.48% (inactive) | response [16]: -0.9% (inactive) | binding (% of control) [17]: 99.6% (inactive) | efflux inhibition (fraction of control) [18]: -0.3 (inactive) | inhibition [19]: -3% (inactive) | differentiation response [20]: -6.03% (inactive)
